IMPase inh: qHTS Assay for Identifying the Cell-Membrane Permeable IMPase Inhibitors. AID 901, 2007. inhibition (IP1 accumulation), % at 46.1 µM. 120,000 tested, under 10 active. CHO-M1 cells, IP1 accumulation, HTRF TR-FRET ratio. Inositol monophosphatase 1 (Rattus norvegicus), P97697; active = well fitted curve in the direction sought with a large enough effect in the signal ratio, not every such curve was filed as active; inconclusive = small, poorly fitted or top-dose-only effect, or a change in a side signal; inactive = no such curve, though single readings can be large or run the other way; the % refers to the signal ratio;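 note: cells stimulated with carbachol in lithium chloride buffer; higher means more IMPase inhibition seen as more IP1 and lower FRET ratio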
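Elevated IP1 in lysates lowers TR-FRET signal (665/620 ratio and 620 channel reported). Cells were CHO-M1, given carbachol (50 uM as added) plus 50mM LiCl, pH 7.4, 30 min, 37C; compounds titrated up to 46 uM; AC50 by Hill equation.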
HPGD inh: qHTS Assay for Inhibitors of HPGD (15-Hydroxyprostaglandin Dehydrogenase) | AID 894, 2007 | 4.3% of 150,000 active | 15-hydroxyprostaglandin dehydrogenase [NAD(+)] (Homo sapiens), P15428 | purified HPGD, NADH fluorescence kinetic, PGE2 substrate | Potency, µM, most hits filed as inhibitors
Target sequence (P15428 whole entry, looked up): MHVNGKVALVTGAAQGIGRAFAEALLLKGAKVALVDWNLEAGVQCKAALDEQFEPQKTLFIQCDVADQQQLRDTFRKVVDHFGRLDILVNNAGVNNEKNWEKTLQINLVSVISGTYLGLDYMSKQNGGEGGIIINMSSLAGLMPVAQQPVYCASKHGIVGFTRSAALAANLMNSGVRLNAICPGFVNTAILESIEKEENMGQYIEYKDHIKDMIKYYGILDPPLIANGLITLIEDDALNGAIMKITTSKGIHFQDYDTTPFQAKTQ
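NADH formation kinetics: reaction with 30 uM PGE2 and 1 mM NAD+ (final), 20 nM enzyme, Tris-HCl pH 8 with Tween 20, after 15 min compound preincubation at room temperature. Fluorescence change, last versus first of five reads.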
ALDH1A1 block: qHTS Assay for Inhibitors of Aldehyde Dehydrogenase 1 (ALDH1A1). AID 1030, 2008. Purified ALDH1A1, NADH fluorescence, propionaldehyde substrate. 7.3% of 220,000 active. Potency, µM (series often up to 75.3 µM), usual class: inhibitors. Aldehyde dehydrogenase 1A1 (Homo sapiens), P00352
Target sequence (P00352 whole entry, looked up): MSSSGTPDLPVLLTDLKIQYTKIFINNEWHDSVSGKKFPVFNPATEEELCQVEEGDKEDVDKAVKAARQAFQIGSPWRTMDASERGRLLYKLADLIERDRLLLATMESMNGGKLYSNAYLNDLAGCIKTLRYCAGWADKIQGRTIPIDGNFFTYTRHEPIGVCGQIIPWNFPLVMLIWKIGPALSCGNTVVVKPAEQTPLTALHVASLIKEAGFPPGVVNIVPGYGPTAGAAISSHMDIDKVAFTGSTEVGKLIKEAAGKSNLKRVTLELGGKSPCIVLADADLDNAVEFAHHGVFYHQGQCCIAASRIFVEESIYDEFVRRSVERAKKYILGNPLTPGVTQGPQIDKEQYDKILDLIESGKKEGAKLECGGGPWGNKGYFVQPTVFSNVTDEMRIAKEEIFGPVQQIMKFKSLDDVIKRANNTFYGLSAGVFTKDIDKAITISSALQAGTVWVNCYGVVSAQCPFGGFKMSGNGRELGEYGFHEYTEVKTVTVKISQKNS
IMPase Li cell: qHTS Assay for Identifying the Cell-Membrane Permeable IMPase Inhibitors: Potentiation with Lithium | AID 1457, 2008 | Potency, µM (top dose mostly 59.4 µM), usual class: inhibitors | CHO-M1 cells, IP1 TR-FRET (IP-One), carbachol + lithium | 0.35% of 210,000 active; active = well fitted curve in the direction sought with a large enough effect; inconclusive = small, poorly fitted or top-dose-only effect, or another doubt; inactive = no such curve, though single readings can be large; an effect the other way counts as inactive or inconclusive;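 note: IP1 builds up when IMPase is blocked and the TR-FRET signal falls; nearly all actives have a fitted effect of over 50% in size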
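IP1 accumulation measured by competitive TR-FRET in lysed CHO-M1 cells after 30 min compound exposure at 37C, with a small lithium addition to potentiate weak responses. Hill-equation AC50 from ratio and donor-channel data.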
PNC inhibitor: High Content Assay for Compounds that inhibit the Assembly of the Perinucleolar Compartment; PC3M PTB-GFP, PNC prevalence imaging, 16 h; active compounds read low; activity change (PNC), negative = inhibition, % at 10 µM; 3.1% of 140,000 active;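 active = readout at or below -70, meaning at least 70% loss of cells showing the perinucleolar compartment, a nuclear body marking cancer cells; inconclusive = readout between -30 and a set limit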
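Compounds are pinned in duplicate onto adhered PC3M cells stably expressing GFP-tagged PTB and incubated 16 h at 37 C. Cells are then fixed, nuclei stained with Hoechst, and PNC-positive cells counted.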
NPSR antag: qHTS Assay for Antagonists of the Neuropeptide S Receptor: cAMP Signal Transduction; Potency, µM (series often up to 38.3 µM), hits mostly inhibitors; 1% of 220,000 active; AID 1461, 2008; CHO-NPSR cells, cAMP TR-FRET, antagonist mode; active = well fitted curve in the direction sought with a large enough effect; inconclusive = small, poorly fitted or top-dose-only effect, or another doubt; inactive = no such curve, though single readings can be large; an effect the other way counts as inactive or inconclusive; note: nearly all actives have a fitted effect of over 50% in size
A number is an active result; i = inactive; ? = inconclusive; nt = no result shown; [ ] = another dose, or the depositor's remark. A selection: hits, their analogues and other compounds. The true share with any hit is near 11%. Unless noted, calls come from the whole dose curve; as a rule, active = well fitted inhibition curve with a large enough effect (not every such curve was filed as active); inconclusive = small, poorly fitted or top-dose-only effect, or another doubt; inactive = no such curve, though single readings can be large or run the other way.

SMILES | IMPase inh | HPGD inh | ALDH1A1 block | IMPase Li cell | PNC inhibitor | NPSR antag
Cc1ccc(-c2cc(C(=O)NCC3CCCO3)no2)cc1 (centres undefined) | i | 14.1µM | ? | i | i | i
O=C(COc1ccc(Cl)cc1Cl)N/N=C1\CCCc2ccccc21 | i | i | i | i | ? | i
O=[N+]([O-])c1cccnc1Oc1ccc(C2SCCS2)cc1 | nt | nt | 18µM | nt | nt | i
CCCCn1c(=O)n(C)c(=O)c2c3c(sc21)COC(C)(C)C3 | i | i | ? | i | i | i
COc1ccc(NC(=O)COc2nsnc2N2CCOCC2)cc1 | nt | nt | ? | i | nt | i
Cc1ccc(P(=Nc2ccccc2)(N2CCOCC2)N2CCOCC2)o1 | i | i | i | i | -91.7 | i
O=C(NCC1CCCO1)C1CCN(C(=O)c2ccc(Cl)cc2)CC1 (centres undefined) | i | i | i | i | i | i
O=C1CC(c2ccccc2)CN1S(=O)(=O)c1ccccc1 (centres undefined) | i | i | i | i | i | i
O=C(CCc1ccc(S(=O)(=O)N2CCOCC2)cc1)OCc1nc2ccccc2s1 | i | i | 7.9µM | i | i | ?
CC[C@H](NC(=O)c1c(C)c(-c2ccccc2)nc2ccccc12)c1ccccc1 | i | i | 5µM | i | nt | ?
O=C(O)C1=C[C@H](c2ccc(C(F)(F)F)cc2)C[C@H](OCc2ccc(CO)cc2)O1 | nt | nt | i | i | nt | i
Cc1ccc(/C=N/NC(=O)CSc2nc3ccccc3c(=O)n2-c2ccccc2)s1 | nt | i | i | i | ? | i
COc1ccc(/C=C/C(=O)c2nc3ccccc3n2CC(=O)c2ccc(OC)cc2)cc1 | i | i | 16µM | i | i | i
COCCCNC(=O)C1CCN(S(=O)(=O)N(CC(C)C)CC(C)C)CC1 | i | i | i | i | i | i
Cc1c(/C=C(\C#N)C(=O)Nc2cccc(Cl)c2)c2ccccc2n1Cc1ccccc1Cl | i | nt | nt | nt | nt | nt
Cc1ccc(Nc2ccc(C(N)=O)cc2[N+](=O)[O-])cc1C | nt | i | ? | i | i | i
Cc1ccc(C(=O)N2NC(c3ccc(F)cc3)C3C(=O)N(c4ccc(C)c(C)c4)C(=O)C32)cc1 (centres undefined) | nt | ? | i | i | -90 | i
COc1ccc(CCNc2cc(=O)[nH]c(N)n2)cc1 | i | i | i | i | ? | i
Cc1cc2n(n1)SC(Nc1ccc(F)cc1)N2 (centres undefined) | ? | i | 28.2µM | i | i | i
C=CCN1CCN(C(c2cc(OC)ccc2OC)c2nnnn2CC2CCCO2)CC1 (centres undefined) | i | i | 28µM | i | ? | i
c1ccc(OCCSc2nnnn2-c2ccccc2)cc1 | i | i | 22µM | i | i | i
COc1ccc(OC)c(N(CC(=O)Nc2cccnc2)S(C)(=O)=O)c1 | i | i | i | i | i | i
CCCNC(=O)N1CCN(Cc2ccco2)CC1 | nt | nt | i | i | nt | i
O=C1CC(c2ccccc2)CC(=O)C1Sc1ccc(Cl)cc1 (centres undefined) | nt | ? | ? | i | i | i
Cc1ccc2nc(SCC(=O)Nc3c(C)n(C)n(-c4ccccc4)c3=O)[nH]c2c1 | i | i | i | i | i | i
SMILES | IMPase inh | HPGD inh | ALDH1A1 block | IMPase Li cell | PNC inhibitor | NPSR antag
COc1cc2c(=O)n(Cc3ccccc3)c(=O)n(CC(=O)NCc3ccco3)c2cc1OC | i | ? | 1.41µM | i | i | i
CCCNC(=O)OCCC12CC3CC(CC(C3)C1)C2 | nt | i | ? | i | i | i
O=C(CCS(=O)(=O)c1cccc2nsnc12)N1CCN(C(=O)c2ccco2)CC1 | i | i | 25µM | i | i | i
O=C(NC(=S)NCCC1=CCCCC1)c1ccccc1Br | nt | nt | 7.1µM | i | nt | ?
Cc1ccc(-n2nc(-c3cccs3)cc2C(=O)NCC2CCCO2)c(C)c1 (centres undefined) | i | 1µM | 20µM | i | i | ?
Cc1ccc(C(=O)OCC2OC3OC(C)(C)OC3C2O)cc1 (centres undefined) | i | 4µM | i | i | i | i
Cc1ccc(-c2cc(NC(=O)CSc3n[nH]c(N)n3)n(-c3ccccc3)n2)cc1 | i | i | i | i | i | i
Cc1ccc(O)c(C(=O)c2coc(=N)c(C(=O)NC(C)C)c2)c1 | i | 18µM | ? | i | i | i
C=C(C)Cn1c(SCC#N)nc2ccccc2c1=O | i | i | 10µM | i | i | i
CCN1CCN(C(=O)c2ccc(CN(c3ccccc3)S(=O)(=O)c3ccccc3)cc2)CC1 | nt | 14µM | i | i | ? | i
CCNS(=O)(=O)c1ccc(NC(=O)c2ccc(Cn3cc([N+](=O)[O-])cn3)o2)cc1 | nt | nt | 18.9µM | i | nt | i
Cc1ccc(S(=O)(=O)N2CCN(Cc3nc4sc(C)c(C)c4c(=O)[nH]3)CC2)cc1 | i | i | i | ? | i | i
CN(CCC#N)S(=O)(=O)c1ccc2[nH]cc(C(=O)NCCc3ccccc3)c(=O)c2c1 | nt | ? | 25.1µM | i | i | i
CCCCC1=CC2=C(c3ccco3)C(=O)C(C)(OC(=O)c3ccc(OC)cc3)C(=O)C2=CN1CC(C)C (centres undefined) | nt | i | ? | ? | nt | 10µM
O=C(CCS(=O)(=O)c1ccccc1)Nc1ccc(-c2nc3ccccc3s2)c(O)c1 | nt | i | i | 11µM | i | i
Cc1ccccc1-c1cc(-c2ccccc2O)on1 | i | 14µM | i | i | i | i
Cc1ccc(NC(=S)NCC23C=CC(O2)C2C(=O)N(c4ccc(C)cc4)C(=O)C23)cc1 (centres undefined) | nt | ? | 1.3µM | i | i | i
Cn1c(=O)c(=O)n(C)c2cc(S(=O)(=O)N3CC(=O)N(CCc4ccccc4)C(=O)C3)ccc21 | nt | nt | nt | nt | nt | i
COc1ccc(N2CSC3=C(C#N)C(c4cccc(OC)c4OC)CC(=O)N3C2)cc1 (centres undefined) | i | 8.91µM | 12.6µM | i | i | i
CC(=O)Nc1nnc(SCc2cccc(F)c2)s1 | nt | nt | i | i | nt | i
CCCCNC(=O)CCc1nc2cccnc2n1Cc1ccc(OC)cc1 | i | i | ? | i | i | i
O=C(NCc1ccccc1)c1cccc(COc2ccccc2Cl)c1 | i | ? | i | i | i | ?
Cc1c(-c2ccccc2)nc2ccccc2c1C(=O)O | i | i | i | i | i | i
COc1ccccc1C(=O)NNC(=O)c1ccccc1F | i | i | i | i | ? | i
Cc1ccc(-c2cc(C(=O)O)c3cc(Br)ccc3n2)o1 | nt | ? | ? | 11µM | i | i
Cc1nc([N+](=O)[O-])c(N2CCN(C)CC2)n1Cc1ccccc1 | i | i | i | i | -88 | i
CCc1ccc2[nH]c(=O)c(CN(Cc3ccccc3)Cc3nnnn3Cc3ccco3)cc2c1 | i | i | 13µM | i | ? | ?
Cc1nn(-c2ccccc2)c(N)c1N=Nc1cccnc1 | nt | nt | i | i | nt | i

Source: PubChem BioAssay (National Center for Advancing Translational Sciences (NCATS))
